According to PubChem BioAssay (NCI):
This is part of a sample that, as a whole, favours compounds with a hit. Of some 83,000 tested, about 20% had one in any assay.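 48-hour exposure, single concentration, 96-well plates; percent growth endpoint where 0 means no net growth. Active: below 10.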 The source made the active and inactive calls.

Legend:
Experiment in all cases: NCI-60 one-dose screen, 48 h (100 = growth as untreated, 0 = no growth, -100 = all killed)
SK-MEL-2 melanoma = details: 10 µM
EKVX NSCLC = details: 10 µM unless noted
SN12C renal = details: 10 µM unless noted
UO-31 renal = details: 10 µM unless noted
TK-10 renal = details: 10 µM unless noted
ACHN renal = details: 10 µM unless noted
CAKI-1 renal = details: 10 µM unless noted
CCRF-CEM leukemia = details: 10 µM unless noted
MOLT-4 leukemia = details: 10 µM unless noted
SR leukemia = details: 10 µM unless noted
RPMI-8226 leukemia = details: 10 µM unless noted
OVCAR-8 ovarian = details: 10 µM unless noted
OVCAR-5 ovarian = details: 10 µM unless noted
OVCAR-4 ovarian = details: 10 µM unless noted
SK-OV-3 ovarian = details: 10 µM unless noted
IGROV1 ovarian = details: 10 µM unless noted
OVCAR-3 ovarian = details: 10 µM unless noted
HS 578T breast = details: 10 µM
NCI/ADR-RES ovarian = details: 10 µM unless noted
A498 renal = details: 10 µM unless noted

Measured: growth

COc1ccc2c(CCC(c3ccccc3)c3ccccc3)c3[n+](cc2c1OC)CCc1cc2c(cc1-3)OCO2
active: SK-MEL-2 melanoma -15% | SN12C renal 0.0445% | TK-10 renal 8.09% | CCRF-CEM leukemia 6.45% | MOLT-4 leukemia -10.1% | SR leukemia -29.9% | RPMI-8226 leukemia -9.79% | OVCAR-8 ovarian 2.77% | SK-OV-3 ovarian -12.8% | OVCAR-3 ovarian -0.03%
inactive: EKVX NSCLC 24.7% | UO-31 renal 45.6% | ACHN renal 23.4% | CAKI-1 renal 60.2% | OVCAR-5 ovarian 29% | OVCAR-4 ovarian 13.3% | IGROV1 ovarian 22.9% | HS 578T breast 20.7% | NCI/ADR-RES ovarian 78.9%

CSc1nc2ncnc(SC)c2[nH]1
inactive: SK-MEL-2 melanoma 99.4% | EKVX NSCLC 94% | SN12C renal 100% | UO-31 renal 82% | TK-10 renal 99.8% | ACHN renal 103% | CAKI-1 renal 90.9% | CCRF-CEM leukemia 105% | MOLT-4 leukemia 98.9% | SR leukemia 90.3% | RPMI-8226 leukemia 106% | OVCAR-8 ovarian 103% | OVCAR-5 ovarian 102% | OVCAR-4 ovarian 101% | SK-OV-3 ovarian 79.3% | IGROV1 ovarian 114% | OVCAR-3 ovarian 115% | HS 578T breast 105% | NCI/ADR-RES ovarian 108%

CCc1nc2cc(/C=C/C(=O)NO)ccc2c(=O)n1CCc1ccc(OC)cc1
active: TK-10 renal 2.16% | ACHN renal 9.54% | A498 renal -4.17% | MOLT-4 leukemia 5.41% | SK-OV-3 ovarian 6.67% | OVCAR-3 ovarian -1.22% | NCI/ADR-RES ovarian 9.39%
inactive: SK-MEL-2 melanoma 47.4% | EKVX NSCLC 40.8% | SN12C renal 24.9% | UO-31 renal 20.6% | CAKI-1 renal 13.4% | CCRF-CEM leukemia 10.2% | SR leukemia 14.3% | RPMI-8226 leukemia 10.3% | OVCAR-8 ovarian 15.3% | OVCAR-5 ovarian 24.2% | OVCAR-4 ovarian 39.1% | IGROV1 ovarian 40.9% | HS 578T breast 41.8%

COC(=O)[C@]12CC[C@@H](C)[C@H](C)[C@@H]1C1=CC[C@@H]3[C@@]4(C)C[C@@H](OC(=O)/C=C/c5ccccc5)[C@H](O)[C@@](C)(CO)[C@@H]4[C@H](O)C[C@@]3(C)[C@]1(C)CC2
active: SN12C renal -83.2% | ACHN renal 3.47% | MOLT-4 leukemia 0.848% | SR leukemia -18.4% | RPMI-8226 leukemia 9.79% | OVCAR-5 ovarian -27.6% | OVCAR-3 ovarian -37.1% | HS 578T breast -0.549% | NCI/ADR-RES ovarian 7.34%
inactive: SK-MEL-2 melanoma 47.8% | EKVX NSCLC 33.8% | UO-31 renal 19.6% | TK-10 renal 18.1% | CAKI-1 renal 15.6% | CCRF-CEM leukemia 18.8% | OVCAR-8 ovarian 14.6% | OVCAR-4 ovarian 23.3% | SK-OV-3 ovarian 41.9% | IGROV1 ovarian 31.2%

CC1(C=O)NC(=O)NC1=O (centres undefined)
inactive: SK-MEL-2 melanoma 106% | EKVX NSCLC 99.6% | SN12C renal 97.8% | UO-31 renal 96% | TK-10 renal 100% | ACHN renal 104% | CAKI-1 renal 98.6% | CCRF-CEM leukemia 95.7% | MOLT-4 leukemia 89.9% | SR leukemia 96.6% | RPMI-8226 leukemia 109% | OVCAR-8 ovarian 94.9% | OVCAR-5 ovarian 101% | OVCAR-4 ovarian 110% | SK-OV-3 ovarian 81.9% | IGROV1 ovarian 111% | OVCAR-3 ovarian 115% | HS 578T breast 104% | NCI/ADR-RES ovarian 107%

C=C1C(=O)O[C@H]2[C@H]1CC/C(C=Nc1c(N)cc(C(F)(F)F)cc1C(F)(F)F)=C\CC[C@@]1(C)O[C@@H]21
inactive: A498 renal 34.8% | SK-OV-3 ovarian 48.8% | HS 578T breast 16.7%
active: SK-MEL-2 melanoma -39.1% | EKVX NSCLC -36.2% | SN12C renal -43.2% | UO-31 renal -89.8% | TK-10 renal -41% | ACHN renal -89.4% | CAKI-1 renal -59.3% | CCRF-CEM leukemia 4.15% | MOLT-4 leukemia -13.5% | SR leukemia 0.897% | RPMI-8226 leukemia -18.7% | OVCAR-8 ovarian 4.81% | OVCAR-5 ovarian -9.13% | OVCAR-4 ovarian -71.6% | IGROV1 ovarian -46.3% | OVCAR-3 ovarian -93.8% | NCI/ADR-RES ovarian -23.1%

Cc1cc2c3c(cccc3c1)C(=O)c1ccccc1-2
inactive: SK-MEL-2 melanoma 105% | EKVX NSCLC 78.1% | SN12C renal 97% | UO-31 renal 60.5% | TK-10 renal 106% | ACHN renal 97.6% | A498 renal 93.2% | CCRF-CEM leukemia 118% | MOLT-4 leukemia 87.2% | SR leukemia 96.6% | RPMI-8226 leukemia 109% | OVCAR-8 ovarian 107% | OVCAR-5 ovarian 100% | OVCAR-4 ovarian 94.8% | SK-OV-3 ovarian 107% | IGROV1 ovarian 90.5% | OVCAR-3 ovarian 90.2% | HS 578T breast 99.6% | NCI/ADR-RES ovarian 77.9%

CCOC(=O)C1=C(C)N=C2Sc3cccc(OC)c3N2[C@H]1c1ccccn1
inactive: SK-MEL-2 melanoma 99.3% | EKVX NSCLC 85.8% | SN12C renal 93.4% | UO-31 renal 75.3% | TK-10 renal 117% | ACHN renal 101% | CAKI-1 renal 89.2% | CCRF-CEM leukemia 102% | MOLT-4 leukemia 96.9% | SR leukemia 96.9% | RPMI-8226 leukemia 106% | OVCAR-8 ovarian 97% | OVCAR-5 ovarian 110% | OVCAR-4 ovarian 96.3% | SK-OV-3 ovarian 99.5% | IGROV1 ovarian 101% | OVCAR-3 ovarian 107% | HS 578T breast 91.9% | NCI/ADR-RES ovarian 96.4%

COc1cc(-c2nc(C(=O)NCC(=O)O)nn2-c2ccc(Cl)cc2)cc(OC)c1OC
inactive: SK-MEL-2 melanoma 120% | EKVX NSCLC 91.7% | SN12C renal 101% | UO-31 renal 90.5% | TK-10 renal 117% | ACHN renal 112% | A498 renal 107% | CCRF-CEM leukemia 84.2% | MOLT-4 leukemia 100% | SR leukemia 106% | RPMI-8226 leukemia 99% | OVCAR-8 ovarian 102% | OVCAR-5 ovarian 105% | OVCAR-4 ovarian 105% | SK-OV-3 ovarian 98.7% | IGROV1 ovarian 105% | OVCAR-3 ovarian 107% | HS 578T breast 106% | NCI/ADR-RES ovarian 105%

COC(=O)[C@]12CC[C@@H](C)[C@H](C)[C@@H]1C1=CC[C@@H]3[C@@]4(C)C(C=O)=C[C@@](C)(COS(C)(=O)=O)C4=CC[C@@]3(C)[C@]1(C)CC2
inactive: SK-OV-3 ovarian 17.1%
active: SK-MEL-2 melanoma -40.3% | EKVX NSCLC -39.2% | SN12C renal -37.8% | UO-31 renal -93.8% | TK-10 renal -54.7% | ACHN renal -82.8% | CAKI-1 renal -43.9% | CCRF-CEM leukemia -1.17% | MOLT-4 leukemia 0.901% | SR leukemia -15.6% | RPMI-8226 leukemia -4.75% | OVCAR-8 ovarian -12% | OVCAR-5 ovarian -35.9% | OVCAR-4 ovarian -61.1% | IGROV1 ovarian -24.1% | OVCAR-3 ovarian -85.7% | HS 578T breast -24.1% | NCI/ADR-RES ovarian -25.4%

CCCCCCCCCCCC[n+]1ccccc1
inactive: UO-31 renal 35% | ACHN renal 36.2% | A498 renal 19% | OVCAR-5 ovarian 14.6% | OVCAR-4 ovarian 14.9% | NCI/ADR-RES ovarian 75.4%
active: SK-MEL-2 melanoma -30.4% | EKVX NSCLC 5.6% | SN12C renal 3.89% | TK-10 renal -54.1% | CCRF-CEM leukemia 1.54% | MOLT-4 leukemia -19.1% | SR leukemia -20.7% | RPMI-8226 leukemia -39.2% | OVCAR-8 ovarian 0.812% | SK-OV-3 ovarian -1.15% | IGROV1 ovarian -37.5% | OVCAR-3 ovarian -32.9% | HS 578T breast 6.1%

O=C1CC(c2cccc(F)c2)c2c(n[nH]c2-c2ccc(Cl)cc2)N1 (centres undefined)
inactive: SK-MEL-2 melanoma 110% | EKVX NSCLC 85.1% | SN12C renal 92.8% | UO-31 renal 79.3% | TK-10 renal 94.1% | ACHN renal 90% | CAKI-1 renal 77.7% | CCRF-CEM leukemia 101% | MOLT-4 leukemia 88% | SR leukemia 89.3% | RPMI-8226 leukemia 81.8% | OVCAR-8 ovarian 85.9% | OVCAR-5 ovarian 84.7% | OVCAR-4 ovarian 95.4% | SK-OV-3 ovarian 86.4% | IGROV1 ovarian 101% | OVCAR-3 ovarian 100% | HS 578T breast 91.2% | NCI/ADR-RES ovarian 93.9%

Cc1sc2c(c1C)c(=O)nc1c(-c3nc4ccccc4s3)n[nH]n12
inactive: SK-MEL-2 melanoma 95.2% | EKVX NSCLC 81.9% | SN12C renal 96.7% | UO-31 renal 73.7% | TK-10 renal 140% | ACHN renal 101% | A498 renal 101% | CCRF-CEM leukemia 89.2% | MOLT-4 leukemia 94.5% | SR leukemia 88.5% | RPMI-8226 leukemia 87.9% | OVCAR-8 ovarian 97.9% | OVCAR-5 ovarian 110% | OVCAR-4 ovarian 99.6% | SK-OV-3 ovarian 91.4% | IGROV1 ovarian 94.2% | OVCAR-3 ovarian 98.2% | HS 578T breast 93.3% | NCI/ADR-RES ovarian 93.7%

O=C1CC(c2ccc3c(c2)OCO3)c2ncn(-c3ccc(Cl)cc3)c2N1 (centres undefined)
active: OVCAR-3 ovarian 7.91%
inactive: SK-MEL-2 melanoma 43.4% | EKVX NSCLC 68.2% | SN12C renal 56.6% | UO-31 renal 61.3% | TK-10 renal 67.9% | ACHN renal 53.9% | CAKI-1 renal 37.1% | CCRF-CEM leukemia 28.2% | SR leukemia 24.4% | RPMI-8226 leukemia 38.7% | OVCAR-8 ovarian 29.7% | OVCAR-5 ovarian 71.2% | OVCAR-4 ovarian 59.3% | SK-OV-3 ovarian 37.4% | IGROV1 ovarian 60.5% | HS 578T breast 47.5% | NCI/ADR-RES ovarian 14%

Cc1cccc(NC(=O)[C@@H]2c3ccccc3C(=O)N(c3ccc(Cl)cc3)[C@H]2c2ccc(Cl)cc2)n1
inactive: SK-MEL-2 melanoma 56.6% | EKVX NSCLC 37.2% | SN12C renal 66.5% | UO-31 renal 37.6% | TK-10 renal 69.6% | ACHN renal 52% | CAKI-1 renal 55.6% | CCRF-CEM leukemia 73.2% | MOLT-4 leukemia 35.9% | SR leukemia 34.5% | RPMI-8226 leukemia 24.5% | OVCAR-8 ovarian 51.2% | OVCAR-5 ovarian 78.7% | OVCAR-4 ovarian 45.1% | SK-OV-3 ovarian 55.1% | IGROV1 ovarian 73.5% | OVCAR-3 ovarian 61.8% | NCI/ADR-RES ovarian 47.8%

CC(C)n1c(NCCc2ccc(O)c(O)c2)nc2c1c(=O)n(C)c(=O)n2C
inactive: SK-MEL-2 melanoma 107% | EKVX NSCLC 101% | SN12C renal 98.4% | UO-31 renal 87.3% | TK-10 renal 84.6% | ACHN renal 99.3% | CAKI-1 renal 88.1% | CCRF-CEM leukemia 99.6% | MOLT-4 leukemia 105% | SR leukemia 87.2% | RPMI-8226 leukemia 77.4% | OVCAR-8 ovarian 104% | OVCAR-5 ovarian 79.2% | OVCAR-4 ovarian 90.9% | SK-OV-3 ovarian 108% | IGROV1 ovarian 110% | OVCAR-3 ovarian 102% | HS 578T breast 99.5% | NCI/ADR-RES ovarian 93.1%
